Reference: PubChem BioAssay AID1508622 (National Center for Advancing Translational Sciences (NCATS), 2021)
Unmarked numbers belong to inactive results. The source made the active and inactive calls. The call rests on the fitted dose curve; in most records, active means well fitted activation curve with a large enough effect; inconclusive means small, poorly fitted or top-dose-only effect; inactive means no such curve, though single readings can be large or run the other way.

Test: Confirmatory qHTS for Identification of Small Molecule Activators of Huntingtin-Antisense Promoter Activity
Settings: HEK293 HTT-AS promoter firefly luciferase reporter, 24 h; series mostly up to 57.5 µM; activity change, positive = activation: at the top concentration
Method in brief: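 Plated reporter HEK293 cells (24 h) received library compounds at up to 57.5 uM final or 50 uM PTC124, incubated 24 h at 37C; firefly luciferase luminescence was then recorded with Dual-Glo reagent.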
Potency means the concentration at half of the fitted maximal effect.

SMILES	activity change, positive = activation	Potency
CN(C)c1ccc(C(=C2C=CC(=[N+](C)C)C=C2)c2ccc(N(C)C)cc2)cc1	-95.6%	–
CCOC(=O)c1cc2c(=O)n3ccccc3nc2n(Cc2ccco2)c1=NC(=O)c1cc(C)cc(C)c1	-38.5%	–
Cc1ccc(C(=O)NCc2ccc3c(c2)CCN3C(=O)c2ccc(C)cc2)cc1	-20.9%	–
Cc1ccc(CNC(=O)Nc2cc(C(=O)NCc3ccc(C(C)C)cc3)ccc2N2CCCC2)cc1	-94.6%	–
Cn1cnc(S(=O)(=O)N2CCC(C(=O)Nc3ccc(OC(F)(F)F)cc3)CC2)c1	-95%	–
CCOc1ccccc1CNC(=O)c1ccc(NC(=O)N2CCSc3ncccc32)cc1	-51.6%	–
COc1ccc2[nH]cc(CCNC(=O)c3cnn(-c4ccc(C)cc4)c3C3CCN(C(=O)OC(C)(C)C)CC3)c2c1	-37%	–
COc1ccc(-c2nc3cc(NC(=O)Cc4ccc(Cl)cc4)ccc3o2)cc1OC	-40.8%	–
COc1cccc(-c2cn3c(n2)sc2cc(C(=O)NCc4cccs4)ccc23)c1	–	8.49 µM (active)
Cc1cccc2sc(N3CCN(C(=O)CS(=O)(=O)c4ccc(F)cc4)CC3)nc12	-37%	–
O=C(CSc1nc(-c2ccc(F)cc2)[nH]c1-c1ccc(F)cc1)Nc1ccc2c(c1)OCCO2	-52.4%	–
COC(=O)C1=C(CS(=O)(=O)c2ccc(C)cc2C)NC(=O)NC1c1ccc(C)cc1 (stereo not given)	-41.9%	–
CC(=O)c1cccc(NS(=O)(=O)c2ccc3[nH]c4c(c3c2)CCCCC4)c1	-89.9%	–
CCOCCCNC(=O)Nc1cc(C(=O)NCc2ccc(C(C)C)cc2)ccc1N1CCCC1	-55%	–
Cc1ccccc1C(=O)NCc1ccc2c(c1)CCN2C(=O)c1ccccc1	-51%	–
